{"source": "PubChem BioAssay AID1347131", "about": "(National Center for Advancing Translational Sciences (NCATS), 2019)", "note": "The campaign covered roughly 410,000 compounds. About 2,000 (0.49%) were called active. Entries that show only a call come without a potency. Another 8% or so got no clear call; they are omitted. Calls come from the whole dose curve; tested in HEK293 reporter line. Only a selection was taken, and actives are over-represented in it overall. Potency is the fitted concentration of half-maximal effect.", "data": [{"test": "qHTS Assay for Foot and Mouth Disease Virus Antivirals: Primary Screen against the MLPCN compound library; note: nearly all actives have a fitted effect of over 55% in size", "conditions": "FMDV antiviral cell-based qHTS; series mostly up to 57.9 µM", "values": [{"smiles": "COc1ccc(/C=N/NC(=S)Nc2cc(S(=O)(=O)N3CCOCC3)ccc2N2CCOCC2)cc1O", "Potency": "inactive"}, {"smiles": "Cc1nn2cc(-c3ccc(OC(C)C)cc3)nc2s1", "Potency": "14.1 µM (active)"}, {"smiles": "CC(C)(C)c1ccc(C(=O)O/N=C(\\N)c2ccccc2)cc1", "Potency": "inactive"}, {"smiles": "Cc1ccc(CSc2nc3ccccc3cc2C=O)cc1", "Potency": "inactive"}, {"smiles": "CC(=O)c1ccc(NC(=O)c2ccc(-c3nc(CSc4ccccc4)c(C)o3)cc2)cc1", "Potency": "inactive"}, {"smiles": "CC1(Cc2ccc(C(F)(F)F)o2)C(=O)Nc2cc(-c3ccc(F)cc3F)ccc21", "note": "(centres undefined)", "Potency": "inactive"}, {"smiles": "Cc1cc(C)n2c(Nc3c(C)cccc3C)c(-c3ccccn3)nc2n1", "Potency": "inactive"}, {"smiles": "O=C(c1cc2ccc3cccnc3c2[nH]1)N1CCCCC1", "Potency": "14.1 µM (active)"}, {"smiles": "Cc1nn(Cc2ccc(Cl)cc2)c(=O)n1N(C)c1ncc(C(F)(F)F)cc1Cl", "Potency": "inactive"}, {"smiles": "CC(=O)c1sc(NC(=O)C2CC(=O)N(Cc3ccccc3)C2)nc1-c1ccccc1", "note": "(centres undefined)", "Potency": "inactive"}, {"smiles": "CCC1Sc2ccc(S(=O)(=O)CCC(=O)NCc3ccco3)cc2NC1=O", "note": "(centres undefined)", "Potency": "inactive"}, {"smiles": "COc1ccc(Nc2nc(N)nc(CN3CCN(c4ccccn4)CC3)n2)cc1", "Potency": "inactive"}, {"smiles": "COc1cc(C)c(-c2[nH]ncc2-c2csc(C)n2)c(O)c1", "Potency": "inactive"}, {"smiles": "Cn1c(=O)c2c(nc(N3CCCCC3)n2CC(O)COc2ccccc2)n(C)c1=O", "note": "(centres undefined)", "Potency": "inactive"}, {"smiles": "COc1cc(/C=C(\\C#N)c2ccccn2)ccc1OCC(=O)Nc1cccc(C(F)(F)F)c1", "Potency": "inactive"}, {"smiles": "O=C1C(C=Nc2ccccc2)=C(O)c2ccccc21", "Potency": "10 µM (active)"}, {"smiles": "CCOC(=O)c1sc2ccc(S(=O)(=O)N3CCCCC3)cc2c1N", "Potency": "17.8 µM (active)"}, {"smiles": "O=C(COC(=O)/C=C/c1cccs1)Nc1ccc(Cl)cc1F", "Potency": "inactive"}, {"smiles": "COc1cc(SC)ccc1C(=O)NCCOc1c(C)cc(C)cc1C", "Potency": "inactive"}, {"smiles": "O=C(Nc1ccc2c(c1)OCCO2)c1cccc2nc3ccccc3nc12", "Potency": "inactive"}, {"smiles": "CSc1ccc(NC(=O)N2CC=C(n3c(=O)[nH]c4ccccc43)CC2)cc1", "Potency": "inactive"}, {"smiles": "Cc1cccnc1NC(=O)c1cc2ccccc2oc1=O", "Potency": "10 µM (active)"}, {"smiles": "Cc1cccc(C)c1NC(=O)Cn1c(=O)n(Cc2ccco2)c(=O)c2ccc(C(=O)NC3CCCC3)cc21", "Potency": "inactive"}, {"smiles": "Cc1nn2c(=O)cc(COC(=O)c3ccc(C(C)(C)C)cc3)nc2s1", "Potency": "inactive"}, {"smiles": "CCOC(=O)NC(=O)/C(C#N)=N/Nc1c(F)cccc1F", "Potency": "inactive"}, {"smiles": "COC(CNC(=O)C1CCN(S(=O)(=O)c2cccc3nsnc23)CC1)OC", "Potency": "inactive"}, {"smiles": "CCn1c(N2CCN(S(=O)(=O)c3ccccc3C(F)(F)F)CC2)nc2ccccc21", "Potency": "inactive"}, {"smiles": "Cc1cccc(CNc2ncnc3ccc(-c4ccc5c(c4)OCCO5)cc23)c1", "Potency": "inactive"}, {"smiles": "O=C(N/N=C/c1ccc2ncccc2c1)c1ccco1", "Potency": "14.1 µM (active)"}, {"smiles": "CCCC(=O)Nc1ccc2nc(C)n(Cc3ccccc3Cl)c(=O)c2c1", "Potency": "inactive"}, {"smiles": "CC1c2cc3c(cc2CCN1C(=O)c1ccc(C(F)(F)F)cc1)OCCCO3", "note": "(centres undefined)", "Potency": "inactive"}, {"smiles": "CC1(C)Cc2ccccc2-c2nnc(SCC(=O)N3CCN(c4ccccc4)CC3)n21", "Potency": "7.94 µM (active)"}, {"smiles": "CC(=O)Nc1scc(C)c1-c1nc2ccccc2s1", "Potency": "inactive"}, {"smiles": "CC1CCc2sc(C(=O)N3CCN(c4ncccn4)CC3)cc2C1", "note": "(centres undefined)", "Potency": "inactive"}, {"smiles": "CC1CCC(C(C)C)C(OC(=O)Cn2c(-c3ccc(Br)cc3)[n+](C)c3ccccc32)C1", "note": "(centres undefined)", "Potency": "15.8 µM (active)"}, {"smiles": "CCOC(=O)c1cc(-c2ccccc2)sc1NC(=O)CCN1C(=O)c2ccccc2C1=O", "Potency": "inactive"}, {"smiles": "CCOC(=O)c1sc(=S)n(C)c1NC(=O)c1ccccc1", "Potency": "inactive"}, {"smiles": "NC(=O)c1ccc(N2CCN(c3ccc(O)cc3)CC2)c([N+](=O)[O-])c1", "Potency": "inactive"}, {"smiles": "Cc1nc(SCC(=O)Nc2nc3ccccc3s2)c(C#N)c(C)c1C", "Potency": "inactive"}, {"smiles": "CCOC(=O)/C(O)=C(\\C#N)c1nc2ccccc2[nH]1", "Potency": "inactive"}, {"smiles": "COc1cc(SC)ccc1C(=O)Nc1nc2ccccc2[nH]1", "Potency": "inactive"}, {"smiles": "CCOc1ccc(/C=C2\\CCc3ccccc3C2=O)cc1", "Potency": "20 µM (active)"}, {"smiles": "O=C(OC(C(=O)Nc1ccc(Cl)cc1C(F)(F)F)c1ccccc1)c1c(Cl)cccc1Cl", "note": "(centres undefined)", "Potency": "inactive"}, {"smiles": "COc1ccc(Cl)cc1NC(=O)CCCS(=O)(=O)c1nc(-c2ccc(OC)c(OC)c2)cc(C(F)(F)F)n1", "Potency": "28.2 µM (active)"}, {"smiles": "FC(F)(F)c1nnc(-c2ccccc2)nc1Oc1ccc(Cl)cc1Cl", "Potency": "inactive"}, {"smiles": "CCC(C)NC(=O)c1cc(-c2ccccc2O)on1", "note": "(centres undefined)", "Potency": "inactive"}, {"smiles": "COc1ccccc1C(CNC(=O)c1ccc(-c2ccccc2Cl)o1)N1CCCC1", "note": "(centres undefined)", "Potency": "inactive"}, {"smiles": "O=C(CCCCn1c(=O)c2ccccc2n(CC(=O)Nc2cccc(F)c2)c1=O)NCc1ccccc1Cl", "Potency": "inactive"}, {"smiles": "CC(C)C[C@H]1CN=C(N(C)C)N1CCCCc1ccccc1", "Potency": "inactive"}, {"smiles": "CCOCCCNC(=S)N1CCN(c2nc(-c3ccccc3)cs2)CC1", "Potency": "inactive"}, {"smiles": "CCOc1ccc(N2C(=O)S/C(=C\\c3cc(OC)c(OC)c(OC)c3)C2=O)cc1", "Potency": "10 µM (active)"}, {"smiles": "C/C(N)=C(/C#N)C(=O)CSc1nc2scc(-c3ccc(F)cc3)c2c(=O)n1C", "Potency": "inactive"}, {"smiles": "CCCCCCCCCCC[N+](C)(C)CC/C=C1/c2ccccc2Sc2ccc(Cl)cc21", "Potency": "inactive"}, {"smiles": "COc1ccc(C(C)(O)c2nc(-c3ccncc3)cs2)cc1", "note": "(centres undefined)", "Potency": "inactive"}, {"smiles": "COc1ccc(C(=O)c2cn(Cc3ccccc3)c3ccccc3c2=O)cc1OC", "Potency": "inactive"}, {"smiles": "CC(C)c1cc(Br)c(NC(=O)Nc2cccnc2)c(Br)c1", "Potency": "inactive"}, {"smiles": "O=C(/C=C/c1cc([N+](=O)[O-])ccc1OC(F)F)Nc1cccc([N+](=O)[O-])c1", "Potency": "inactive"}, {"smiles": "Nc1nc(CSc2n[nH]c(-c3ccccc3)n2)nc(Nc2ccccc2)n1", "Potency": "25.1 µM (active)"}, {"smiles": "CC1(c2nnc(-c3ccncc3)o2)CC(c2ccc([N+](=O)[O-])cc2)=NO1", "note": "(centres undefined)", "Potency": "inactive"}, {"smiles": "COc1ccc2[nH]cc(CCNc3ccnc(-c4c(C)noc4C)n3)c2c1", "Potency": "inactive"}, {"smiles": "CCOC(=O)c1ccc(N2C=C(C(=O)OC)C(c3ccc(OC)c(O)c3)C(C(=O)OC)=C2)cc1", "Potency": "inactive"}, {"smiles": "COc1cc(/C=C2\\SC(=O)N(c3cccc(Cl)c3)C2=O)cc([N+](=O)[O-])c1O", "Potency": "inactive"}, {"smiles": "O=C(Nc1ccc(Br)cc1)c1cccc(N2C(=O)C3CCCCC3C2=O)c1", "note": "(centres undefined)", "Potency": "inactive"}, {"smiles": "COc1ccc(CN(C(=O)c2oc3cc(C)ccc3c2C)C2CCS(=O)(=O)C2)cc1OC", "note": "(centres undefined)", "Potency": "inactive"}]}]}
